According to PubChem BioAssay:
Calls of active or inactive are those of the source. Unless noted, the rule behind the calls is not given here.

What was measured:
[1] = system: Wnt5a (protein binding on small-molecule microarray); experiment: Wnt5a binders on small-molecule microarray, primary screen, biophysical, 635/667 nm fluorescence (AID 1142); conditions: 635 nm fluorescence, higher = more signal;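 note: fluorescence read at 667 nm with signal to noise per printed feature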
[2] = cell viability in Huh7 cells, primary screen, cytotoxicity control for HCV replication inhibitor project, CellTiter-Glo luminescence, basal, 48 h (AID 1143); conditions: Huh7 HCV replicon, higher = more signal, called active from +8 up or from −8 down;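 note: Huh7 hepatoma cells carrying a hepatitis C replication reporter with no stimulus; test concentration not given here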
[3] = P. aeruginosa biofilm formation inhibitors, primary screen, PAO1 strain, BacTiter-Glo luminescence, LB-PBS (AID 1144); conditions: 12 h, higher = more signal
[4] = CREB reporter modulators without forskolin, primary screen, cell-based, PC12, CRE-LacZ reporter, unstimulated (AID 1145); conditions: no forskolin, luminescence, 4.5 h, higher = more signal, called active from +8 up or from −8 down
[5] = CREB reporter modulators under forskolin, primary screen, cell-based, PC12, CRE-LacZ reporter, forskolin-stimulated (AID 1146); conditions: luminescence, 4.5 h, higher = more signal, called active from +8 up or from −8 down;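 note: PC12 cells with 6xCRE LacZ reporter stimulated by forskolin 10 µM; beta-galactosidase reporter signal reflecting CREB driven transcription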
[6] = biological target: Streptavidin (Streptomyces avidinii) (UniProt P22629); experiment: streptavidin binders on small-molecule microarray, primary screen, artefact control for SMM compound annotation, biophysical, 635/667 nm fluorescence (AID 1147); conditions: streptavidin binding, higher = more signal;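 note: signal reflects streptavidin binding to arrayed compounds as a control protein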
[7] = small-molecule binders of probe aInhba, primary screen, biochemical, small-molecule microarray, 635/667 nm fluorescence (AID 1148); conditions: higher = more signal;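 note: score merges 667nm spot fluorescence with signal-to-noise for antibody binding to printed compounds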
[8] = biological target: Torsin-1A (Homo sapiens) (UniProt O14656); experiment: torsin A binders from cell lysate, primary screen, small-molecule microarray, wild-type, 635/667 nm (AID 1149); conditions: COS7 hTOR1A-WT lysate, 635 nm fluorescence, higher = more signal
[9] = biological target: Torsin-1A (Homo sapiens) (UniProt O14656); experiment: small-molecule binders of mutant TOR1A in lysate, primary screen, cell lysate, small-molecule microarray, COS7 lysate, 635/667 nm fluorescence (AID 1150); conditions: COS7 hTOR1A mutant lysate, 635 nm fluorescence, higher = more signal;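 note: score pools 667 nm emission and signal to noise measuring lysate protein binding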
[10] = system: Sonic hedgehog protein (Shh); experiment: small-molecule binders of Shh protein, primary screen, biochemical, small-molecule microarray, 635/667 nm fluorescence (AID 1151); conditions: small-molecule microarray binding, 635 nm fluorescence; higher = more signal;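 note: Shh protein binding to compounds spotted on small-molecule microarray slides; score combines spot fluorescence intensity with signal-to-noise across triplicate slides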

Chain of Streptavidin (Streptomyces avidinii) (P22629 whole entry, looked up): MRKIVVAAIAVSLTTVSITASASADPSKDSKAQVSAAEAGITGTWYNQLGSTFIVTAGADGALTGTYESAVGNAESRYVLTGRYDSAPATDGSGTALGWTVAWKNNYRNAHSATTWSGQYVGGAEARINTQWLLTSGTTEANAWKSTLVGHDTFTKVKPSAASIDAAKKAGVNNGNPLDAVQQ
Chain of Torsin-1A (Homo sapiens) (O14656 whole entry, looked up): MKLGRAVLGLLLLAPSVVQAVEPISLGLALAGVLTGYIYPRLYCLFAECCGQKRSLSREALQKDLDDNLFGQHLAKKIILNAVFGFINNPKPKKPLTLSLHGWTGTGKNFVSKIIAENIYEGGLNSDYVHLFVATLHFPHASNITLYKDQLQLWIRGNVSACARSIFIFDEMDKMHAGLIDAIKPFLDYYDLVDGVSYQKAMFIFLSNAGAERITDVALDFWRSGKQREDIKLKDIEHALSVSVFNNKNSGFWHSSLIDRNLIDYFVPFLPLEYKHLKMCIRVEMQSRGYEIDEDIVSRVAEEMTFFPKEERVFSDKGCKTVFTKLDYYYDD

SMILES	composite z-score [1]	z-score [2]	z-score [3]	z-score [4]	z-score [5]	composite z-score [6]	composite z-score [7]	composite z-score [8]	composite z-score [9]	composite z-score [10]
[N-]=[N+]=Nc1ccccc1C[C@]1(C(=O)N2CCOCC2)COC(c2ccc(OCCCO)cc2)=N1	0.375	-4.38 (inactive)	-0.33 (inactive)	0.344 (inactive)	-0.687 (inactive)	1.42	0.191	0.442	0.507	-1.01
COc1ccc(C#Cc2ccc3c(c2)[C@]2(C(=O)N3)[C@H](c3ccc(OCCO)cc3)N3[C@H](c4ccccc4)[C@H](c4ccccc4)OC(=O)[C@H]3[C@@H]2C(=O)NC[C@H](O)c2ccccc2)cc1	0.501	-2.47 (inactive)	-0.506 (inactive)	-0.491 (inactive)	-0.808 (inactive)	0.777	0.122	-0.0854	0.327	1.32
C=C[C@@H](OC)[C@H](OC(=O)Nc1ccc(OC)cc1)c1ccc(O)c(F)c1	-0.182	-2.63 (inactive)	-0.238 (inactive)	2.21 (inactive)	1.53 (inactive)	-0.938	-0.197	0.281	-0.278	1.96
COCCOC(=O)N1C(=O)[C@@]2(c3cc(C#CC4=CCCCC4)ccc31)[C@H](c1ccccc1OCCO)N1[C@H](c3ccccc3)[C@H](c3ccccc3)OC(=O)[C@H]1[C@@H]2C(=O)NC[C@H](O)c1ccccc1	0.6	-4.97 (inactive)	0.819 (inactive)	-0.329 (inactive)	0.083 (inactive)	0.423	-0.0428	0.281	0.501	2.13
CC(C)c1ccc(NN2C(C(O)c3ccc(F)cc3)C=CC3C(=O)N(c4ccccc4)C(=O)C32)cc1 (stereo not given)	0.306	-0.953 (inactive)	-1.63 (inactive)	0.812 (inactive)	0.3 (inactive)	1.7	0.324	-0.448	0.0626	-0.0155
C=CCNC(=O)[C@@H]1[C@H]2C(=O)O[C@H](c3ccccc3)[C@H](c3ccccc3)N2[C@H](c2ccccc2OCCO)[C@@]12C(=O)Nc1ccc(C#CCC(C(=O)OC)C(=O)OC)cc12	0.0142	-6.3 (inactive)	0.616 (inactive)	-0.191 (inactive)	-1.03 (inactive)	0.0625	0.84	0.834	0.566	0.499
Cc1ccc(NN2C(C(O)c3c(F)cccc3Cl)C=CC3C(=O)N(C4CCCCC4)C(=O)C32)cc1 (stereo not given)	0.361	-3.26 (inactive)	-0.933 (inactive)	-0.0787 (inactive)	0.355 (inactive)	1.75	-0.0675	0.0334	0.448	-0.216
CCCCCN1CC=CC23O[C@@H]4C=CCCOC(=O)C4[C@H]2C(=O)N(CCCCCCO)[C@@H]3C1=O (stereo not given in full)	-0.296	-0.181 (inactive)	-0.00872 (inactive)	-1.03 (inactive)	-0.215 (inactive)	-0.943	-0.263	1.13	2.1	0.0725
O=C(NCCN1CCOCC1)[C@@H]1c2ccccc2C(=O)N(Cc2ccccc2Cl)[C@H]1c1ccc(CO)cc1	-0.38	-0.276 (inactive)	0.11 (inactive)	-0.295 (inactive)	-0.6 (inactive)	-0.831	-0.32	-0.826	1.23	-1.07
CC1CC/C=C\[C@H]2OC34C=CCN(C(C)C)C(=O)[C@H]3N(CCO)C(=O)[C@@H]4C2C(=O)O1 (stereo not given in full)	-0.417	-0.177 (inactive)	0.591 (inactive)	-0.619 (inactive)	-0.599 (inactive)	-1.14	-0.203	-0.737	-1.17	-0.778
O=C(c1ccccc1)N1C(=O)[C@]2(Cc3ccccc31)N=C(c1ccc(OCCCO)cc1)O[C@@H]2c1ccccc1	1.09	-5.16 (inactive)	-0.378 (inactive)	2.67 (inactive)	2.1 (inactive)	0.431	-0.0361	0.357	0.562	2.09
COC(=O)C1=CC(CCCO)=CC(c2ccc(CN3CCCC3)cc2)N(Cc2cccc(OC(F)(F)F)c2)C=C1C(=O)OC (stereo not given)	-0.0146	-2.24 (inactive)	1.23 (inactive)	-0.554 (inactive)	-0.727 (inactive)	0.644	0.0769	0.648	1.18	-0.136
CC1CC/C=C\[C@H]2OC34C=CCN(c5ccc6ccccc6c5)C(=O)[C@H]3N(CCCO)C(=O)[C@@H]4C2C(=O)O1 (stereo not given in full)	-1.1	0.0518 (inactive)	1.57 (inactive)	0.191 (inactive)	0.234 (inactive)	-1.1	-0.293	-2.88	-1.47	-0.749
NCCCCCNC(=O)[C@@H]1C[C@@H]2C(=O)N[C@@H](CCCCN)C(=O)N2[C@@H]1c1ccc(O)cc1	-0.0113	-0.308 (inactive)	-0.148 (inactive)	0.0205 (inactive)	-0.878 (inactive)	0.811	0.217	0.811	1.59	1.99
[N-]=[N+]=NCc1ccccc1[C@H]1OC(c2ccc(OCCCO)cc2)=N[C@@]1(Cc1ccccc1N=[N+]=[N-])C(=O)NCC(O)CO (stereo not given in full)	0.462	-3.57 (inactive)	0.401 (inactive)	0.745 (inactive)	-1.22 (inactive)	0.9	0.346	0.256	0.301	-0.562
C=CCNC(=O)[C@H]1[C@@H]2C(=O)O[C@@H](c3ccccc3)[C@@H](c3ccccc3)N2[C@@H](c2ccccc2OCCO)[C@]12C(=O)N(C(=O)OCCOC)c1ccc(C#CC3(O)CCCCCC3)cc12	0.358	-5.57 (inactive)	-0.717 (inactive)	-0.258 (inactive)	0.347 (inactive)	-0.139	0.0566	0.216	0.647	1.57
C[N+](C)(C)CCCC[C@@H]1NC(=O)[C@@H]2C[C@H](C(=O)NCCCCCCN)[C@H](c3cccc(OCCO)c3)N2C1=O	0.397	0.279 (inactive)	0.32 (inactive)	2.84 (inactive)	-0.618 (inactive)	1.67	1.22	0.85	1.65	0.691
COC(=O)[C@@]1(Cc2ccccc2)[C@H]2c3cc(C(=O)N(C)C)n(Cc4ccc(C)o4)c3C[C@H]2CN1C(=O)c1ccccc1	1.28	-4.01 (inactive)	-0.142 (inactive)	-0.185 (inactive)	0.2 (inactive)	2.31	1.44	0.125	0.751	0.406
CCOC(=O)[C@@H]1CCCCN1C(=O)C(=O)OC	0.214	0.474 (inactive)	0.594 (inactive)	0.362 (inactive)	1.56 (inactive)	-0.0957	0.0118	0.188	-0.144	0.901
COCCCNC(=O)[C@@]1(Sc2ccc(C)cc2)CC(=O)N(C2Cc3ccccc3C2)[C@@H]1c1ccc(CO)cc1	-0.228	-4.69 (inactive)	-1.03 (inactive)	0.685 (inactive)	1.95 (inactive)	-1.17	-0.327	-1.86	-1.35	-1.45
CC1=C2[C@@H](CCc3ccccc3)OB(O)C[C@@H]2[C@@H]2C(=O)N(C)C(=O)[C@@H]2C1	0.318	-0.239 (inactive)	-0.294 (inactive)	-0.866 (inactive)	0.829 (inactive)	-0.0498	-0.252	-0.126	0.355	0.464
CC[C@@H]1C=C(C(=O)O)[C@H](c2ccccc2)N1S(=O)(=O)c1ccc(C)cc1	0.0651	-0.272 (inactive)	0.853 (inactive)	-0.676 (inactive)	-0.0818 (inactive)	0.0128	-0.197	0.474	0.518	-0.313
COc1cc(C(O)C2C=CC3C(=O)N(C)C(=O)C3N2Nc2ccccc2)cc(OC)c1OC (stereo not given)	0.238	0.338 (inactive)	-0.426 (inactive)	0.246 (inactive)	-0.944 (inactive)	1.06	0.813	0.892	1.17	-0.153
CCCC[C@@H]1C[C@H]1[C@@H](NC(=O)c1cccs1)c1ccccc1C(F)(F)F	0.0098	-1.37 (inactive)	-1.3 (inactive)	0.587 (inactive)	1.4 (inactive)	2.1	0.274	0.458	0.555	-0.142
NCCCCCNC(=O)[C@H]1C[C@H]2C(=O)N3CCC[C@H]3C(=O)N2[C@H]1c1cccc(OCCO)c1	0.444	-0.0422 (inactive)	0.294 (inactive)	0.143 (inactive)	-0.0024 (inactive)	0.812	0.0792	1.05	0.264	0.148
O=C1CS(=O)(=O)C(c2cccc([N+](=O)[O-])c2)N1c1ccccc1 (stereo not given)	0.388	-1.67 (inactive)	-1.16 (inactive)	-0.231 (inactive)	-1.44 (inactive)	0.392	1.03	0.909	0.655	0.781
CC(C)N1C(=O)C[C@@](C(=O)O)(c2ccc([N+](=O)[O-])cc2)[C@H]1c1ccc(CO)cc1	-0.0691	0.034 (inactive)	1.17 (inactive)	0.441 (inactive)	-0.303 (inactive)	-0.923	-0.0288	-0.254	-0.0237	-0.878
CN(C)c1ccc(C(O)C2C=CC3C(=O)NC(=O)C3N2Nc2ccccn2)cc1 (stereo not given)	0.0094	1 (inactive)	0.161 (inactive)	-1.49 (inactive)	0.337 (inactive)	0.0863	-0.152	1.05	0.927	0.862
CC(C)[Si]1(C(C)C)OCc2cc(C3CC3)nc(-c3ccc(Oc4ccccc4)cc3)c21	-0.223	-1.03 (inactive)	-0.823 (inactive)	-0.113 (inactive)	0.0211 (inactive)	-0.502	-0.0604	0.726	-1.07	-0.241
